The record followed here is PubChem BioAssay AID624417 (National Center for Advancing Translational Sciences (NCATS), 2012).

Hit rate of the full screen: of about 410,000 compounds, about 6,400 (1.6%) were called active. Entries that show only a call come without a potency. Not shown: some 20% with an inconclusive outcome. The call rests on the fitted dose curve; in most records, active means well fitted inhibition curve with a large enough effect; inconclusive means small, poorly fitted or top-dose-only effect; inactive means no such curve, though single readings can be large or run the other way. The sample as a whole holds a higher share of actives than the screen did.
Potency means the concentration at half of the fitted maximal effect.

Chain of Glucagon-like peptide 1 receptor (Homo sapiens) (P43220 whole entry, looked up): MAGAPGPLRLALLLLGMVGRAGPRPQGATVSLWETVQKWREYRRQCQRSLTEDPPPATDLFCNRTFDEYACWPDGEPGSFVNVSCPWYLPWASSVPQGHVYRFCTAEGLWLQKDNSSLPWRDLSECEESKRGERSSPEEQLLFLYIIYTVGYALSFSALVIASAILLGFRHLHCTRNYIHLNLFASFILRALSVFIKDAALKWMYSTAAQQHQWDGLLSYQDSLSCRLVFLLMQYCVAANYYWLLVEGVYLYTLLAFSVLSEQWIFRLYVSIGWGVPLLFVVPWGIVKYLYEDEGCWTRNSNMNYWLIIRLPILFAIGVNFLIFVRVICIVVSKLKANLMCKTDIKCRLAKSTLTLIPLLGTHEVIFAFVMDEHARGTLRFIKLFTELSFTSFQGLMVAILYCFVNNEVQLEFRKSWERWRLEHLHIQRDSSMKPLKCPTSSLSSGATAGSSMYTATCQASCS

The target in this experiment is Glucagon-like peptide 1 receptor (Homo sapiens) (UniProt P43220). Put plainly: qHTS of GLP-1 Receptor Inverse Agonists (Inhibition Mode). Further: nearly all actives have a fitted effect of over 55% in size. The conditions noted are these: HEK293 GLP-1R CRE-luciferase, luminescence, 24 h, GLP-1R form is constitutively active; series mostly up to 38.3 µM. In short, it runs like this:
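GLP-1R inverse agonism mode: basal reporter luminescence in engineered HEK293 cells measured after one day of compound exposure at 37 deg C, with a 12 min room-temperature detection step.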
(Quantitative high-throughput screening tests each substance at several concentrations.)
With `Cc1cccc(CN2CCN(C3CN(Cc4cn(Cc5cc(C)cc(C)c5)nn4)S(=O)(=O)C3)CC2)c1` (stereo not drawn), the Potency entry was “inactive”.

Regarding `COc1ccccc1NC(=O)[C@H](COCc1ccccc1)NC(=O)OC(C)(C)C`, the Potency is 10 µM (active).

For `Cc1ccc(Cl)cc1NC(=O)CSc1nc2ccccc2nc1Cc1ccccc1`, the Potency result was “inactive”.

As for `CN1C[C@@H](CO)O[C@@H](n2cnc3c(N4CCN(CCO)CC4)ncnc32)C1`, the Potency result was “inactive”.

Regarding `Cc1ccc(C)c(NS(=O)(=O)c2ccc(OCC(=O)NCc3cccnc3)cc2)c1`, the Potency entry is “inactive”.

Consider `Clc1ncn(CCOc2ccccc2)c1Cl`, for which the activity change, negative = inhibition was 15.4% [at 0.307 µM] (inactive).

As for `CCC[C@@H]1C[C@@]1(CCC)[C@@H](NC(=O)c1ccccc1)c1ccc(C(=O)OC)cc1`, the Potency was 5.01 µM (active).

For the compound `COC(=O)c1ccc2nc(-c3ccc(Cl)cc3)c(Cc3cccc(F)c3)n2c1`, the Potency entry is “inactive”.

With `Cc1cc(C(=O)N/N=C\C(Br)=C\c2ccccc2)c(C)o1`, the activity change, negative = inhibition was 5.04% [at 7.66 µM] (inactive).

`COc1cccc(NC(=O)N(Cc2cn(C)c3ccccc23)C2CCCCCC2)c1`: the Potency was 10 µM (active).

Regarding `Cc1ccc(Cl)cc1NC(=O)COC(=O)CC(C)(C)C`, the Potency result is “inactive”.

As to `CC1(C(=O)NS(=O)(=O)C2CC2)CCCN(C(=O)CSc2ccccc2)C1` (stereo not drawn), the Potency result is “inactive”.

Consider `O=C(NCCO)c1cccc(-c2cccc3nccn23)c1`, for which the Potency result is “inactive”.

For the compound `COc1cc(C2CC(=O)c3cnc(NC(C)=O)nc3C2)cc(OC)c1OC` (stereo not drawn), the Potency entry was “inactive”.

In the case of `COc1ccc(NC(=O)CSc2nnnn2-c2cccc(OC)c2)cc1`, the Potency entry was “inactive”.

Consider `O=C(Cn1c(=O)nc(-c2ccccc2)c2cc(Cl)ccc21)NCc1ccc(Cl)cc1`, for which the Potency entry was “inactive”.

`COc1ccc(C2CC(c3cccc(OC)c3)=NN2c2ccc(S(N)(=O)=O)cc2)cc1` (stereo not drawn): the Potency result is “inactive”.

For `COc1ccc(S(=O)(=O)N(C)C[C@H]2OCc3cnnn3CCCC(=O)N([C@H](C)CO)C[C@H]2C)cc1`, the Potency result is “inactive”.

With `CC(C)OC(=O)CC(=O)CC(O)c1cccc([N+](=O)[O-])c1` (stereo not drawn), the Potency result was “inactive”.

Consider `COc1cc(Cl)c(C)cc1NC(=O)CSc1nnc(-c2ccco2)n1CC(C)C`, for which the Potency result was “inactive”.

Take `CC(C)CC1C(=O)N(Cc2cn(Cc3ccco3)nn2)CCS(=O)(=O)N1Cc1ccc(-c2ccc(Cl)c(Cl)c2)cc1` (stereo not drawn): the Potency is 10 µM (active).

For the compound `C[C@H]1CN([C@@H](C)CO)C(=O)CCCn2cc(nn2)CO[C@@H]1CN(C)S(=O)(=O)c1cccs1`, the Potency result is “inactive”.

Consider `Cc1nc2ccccc2c(C(=O)O)c1-c1ccccn1`, for which the Potency entry was “inactive”.

In the case of `C[N+](C)(C)CCNC(=O)c1c[nH]c2ccccc12`, the Potency result is “inactive”.

Turning to `COc1ccccc1N1CCC(N2CCN(CC(C)(C)C)C(CCO)C2)CC1` (stereo not drawn), the Potency entry was “inactive”.

As to `O=C(COc1ccc(Cl)cc1)N(Cc1ccco1)Cc1ccco1`, the Potency is 10 µM (active).

For `Cc1ccccc1NC(=O)CSc1nc2ccc(Nc3nc(N4CCOCC4)nc(N4CCOCC4)n3)cc2s1`, the Potency entry was “inactive”.

`COc1ccc(C(=O)OCC(=O)Nc2cc(C)on2)cc1F`: the Potency entry is “inactive”.

Consider `CC1CCc2noc(NC(=O)c3ccc([N+](=O)[O-])cc3)c2C1` (stereo not drawn), for which the Potency entry was “inactive”.

In the case of `Cc1c(NC(=O)CSc2nnnn2-c2ccc(C(=O)O)cc2)c(=O)n(-c2ccccc2)n1C`, the Potency result was “inactive”.

With `COc1ccc(CNC(=O)[C@H](Cc2c[nH]c3ccccc23)NC(C)=O)cc1OC`, the Potency result is “inactive”.

In the case of `O=C(NCCN1CCOCC1)C1CCN(S(=O)(=O)c2ccccc2)CC1`, the Potency result is “inactive”.

For the compound `COc1ccc(CNS(=O)(=O)c2ccc(-c3cnc(C4CC4)o3)cc2)cc1`, the Potency entry is “inactive”.

Take `COc1ccc(NC(=O)C2Cc3c(-c4cccc(NC(C)=O)c4)ccnc3O2)cc1OC` (stereo not drawn): the Potency entry is “inactive”.

Regarding `Cn1c(=O)c2c(nc(SCC(=O)Nc3ccccc3N3CCCCC3)n2C)n(C)c1=O`, the Potency entry was “inactive”.

Consider `CCCCN1C(=O)C(CC(=O)NCc2cccs2)CC(C(=O)N2CCCCCC2)=C1C` (stereo not drawn), for which the Potency entry was “inactive”.

`C[C@H]1CN([C@@H](C)CO)C(=O)CCCn2nncc2CO[C@@H]1CN(C)Cc1ccc(Oc2ccccc2)cc1`: the Potency result was “inactive”.

In the case of `O=C1NC[C@H](CCCCN2CCN(CCc3ccccc3)C(=O)C2=O)N(CC2CCCCC2)C1=O`, the Potency result was “inactive”.

Consider `Cc1ccc(NNC(=O)C2CCC2)cc1C`, for which the Potency is 6.31 µM (active).

`CCN(CC(=O)NCc1cccs1)S(=O)(=O)c1ccc(NC(C)=O)cc1`: the Potency entry is “inactive”.

Take `N#C/C(=C(/O)COc1cccc2ccccc12)c1nc2ccccc2[nH]1`: the Potency result is “inactive”.

`CCOC(=O)[C@]12CCCC=C1N(CCC1=CCCCC1)C(=O)[C@H](CC(=O)N1CCOCC1)C2`: the Potency result is “inactive”.

With `Cc1ccc(F)cc1NC(=O)CSCc1c(C)noc1C`, the Potency entry was “inactive”.

`CC(C)CC1C(=O)N(Cc2cn(CC3CCCCC3)nn2)CCS(=O)(=O)N1Cc1ccc(-c2ccc(Cl)cc2)cc1` (stereo not drawn): the Potency entry was “inactive”.

On to `CC1=C(C(=O)N2CCOCC2)CC(CC(=O)NCCN2CCOCC2)C(=O)N1CCC1=CCCCC1` (stereo not drawn), for which the Potency entry is “inactive”.

Take `COc1ccc(NC(=O)CCCNC(=O)Cn2cnc3sc4c(c3c2=O)CCCC4)cc1OC`: the Potency entry is “inactive”.

Regarding `Cc1cccc(N2CCN(C(=O)c3ccc4c(c3)CCN4S(=O)(=O)c3ccccc3)CC2)c1C`, the Potency was 7.94 µM (active).

For `O=C(O)c1cccc(NC(=S)N/N=C/c2c[nH]c3ccccc23)c1`, the Potency entry was “inactive”.

`COc1cccc(-c2cc3nc(NCc4ccccc4OC)n(C)c(=O)c3s2)c1`: the Potency entry is “inactive”.

Turning to `COCCCn1c(C(=O)NC2CCCCC2)cc2c(=O)n3cccc(C)c3nc21`, the Potency entry was “inactive”.

Consider `CC1=NN(c2cccc(Cl)c2)C(=O)C12CC(C)=C(C)CS2` (stereo not drawn), for which the Potency was 10 µM (active).

In the case of `C[C@H](NC(=O)[C@@H]1CCCN1C(=O)[C@@H]1CCCN1C(=O)c1ccccc1)c1ccccc1`, the Potency entry was “inactive”.

As for `COc1ccccc1Cc1c(-c2ccc(Cl)cc2)nc2c3ccccc3ccn12`, the Potency result was “inactive”.

For `COC(=O)C(Cc1c[nH]c2ccccc12)NC(=O)CCNC(=O)c1ccco1` (stereo not drawn), the Potency result is “inactive”.

As for `CC1Cc2ccccc2N1S(=O)(=O)c1cccc(C(=O)OCC(=O)N2CCOCC2)c1` (stereo not drawn), the Potency result is “inactive”.

On to `O=C(Nc1ccc(F)cc1)c1ccc(S(=O)(=O)NCc2cccnc2)cc1`, for which the Potency result is “inactive”.

For `CCN(CC)S(=O)(=O)c1ccc(Cl)c(C(=O)NC(C)C(c2cccs2)N2CCCC2)c1` (stereo not drawn), the Potency was 5.62 µM (active).

As for `CCOc1ccc(NC(=O)CCS(=O)(=O)c2cccc3nsnc23)cc1`, the Potency entry was “inactive”.
